The other results are listed elsewhere or left out. Active and inactive are the calls of the source.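 The calls were made as follows: active = compounds whose fitted half-maximal signal-loss concentration is at most twice their highest valid dose; inconclusive = flat curve with 30 to 70% signal loss, or poor fit; inactive = the rest.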

Consider 3 compounds from PubChem BioAssay AID743480 (Broad Institute, 2014).

The nature of the assay: cytotoxicity in HepG2 cells, dose response, cytotoxicity control, cell-based, CellTiter-Glo luminescence, cherry-pick, set 4 (AID 743480). As to conditions: HepG2 viability, ATP luminescence, 72 h; series mostly up to 26 µM; activity change, negative = cytotoxicity: at the top concentration. (In general: Cellular ATP, detected with luciferase, serves as a proxy for viable cell number.)
With `CC[C@H]1OC(=O)[C@H](C)[C@@H](O[C@H]2C[C@@](C)(OC)[C@@H](O)[C@H](C)O2)[C@H](C)[C@@H](O[C@@H]2O[C@H](C)C[C@H](N(C)C)[C@H]2O)[C@](C)(O)C[C@@H](C)[C@@H]2N[C@@H](COCCOC)O[C@H]([C@H]2C)[C@]1(C)O`, the “activity change, negative = cytotoxicity” value was 23.7 unspecified (inactive).
In the case of `C=CCNC(=O)c1ccccc1NC(=O)c1ccc(Cl)c(S(=O)(=O)Nc2cccc(C)c2C)c1` it was 13 unspecified (inactive).
In the case of `COc1ccc(Cn2c(-c3ccc(Cl)cc3)c[n+]3ccccc23)cc1` it was 9.96 unspecified (inactive).
